HEK293 tox: cytotoxic compounds in HEK 293 cells; HEK 293 viability, ATP luminescence (CellTiter-Glo), 48-72 h; Potency, µM (series often up to 115 µM), for inactives: at the highest dose activity change, negative = cytotoxicity, usual class: inhibitors; 94,000 compounds, 6.6% hits; AID 1345083; note: nearly all actives have a fitted effect of over 60% in size
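HEK 293 seeded at 250 cells/well receive compound via pintool. After 48 or 72 hr at 37 degree Celsius, 5% CO2 and 95% humidity, CellTiter-Glo is dispensed and luminescence read following 10 min at room temperature.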
NPR1 antag: blocks ANP-stimulated signaling of human Npr1 receptor. Potency, µM (series often up to 46.3 µM), for inactives: at the highest dose activity change, negative = inhibition, most hits filed as inhibitors. AID 1347048. HEK293 hNpr1 GloSensor cGMP, ANP-stimulated luminescence. P16066. 76,000 compounds, 1.6% hits; calls by dose curve; note: nearly all actives have a fitted effect of over 60% in size
Target sequence (P16066 whole entry, looked up): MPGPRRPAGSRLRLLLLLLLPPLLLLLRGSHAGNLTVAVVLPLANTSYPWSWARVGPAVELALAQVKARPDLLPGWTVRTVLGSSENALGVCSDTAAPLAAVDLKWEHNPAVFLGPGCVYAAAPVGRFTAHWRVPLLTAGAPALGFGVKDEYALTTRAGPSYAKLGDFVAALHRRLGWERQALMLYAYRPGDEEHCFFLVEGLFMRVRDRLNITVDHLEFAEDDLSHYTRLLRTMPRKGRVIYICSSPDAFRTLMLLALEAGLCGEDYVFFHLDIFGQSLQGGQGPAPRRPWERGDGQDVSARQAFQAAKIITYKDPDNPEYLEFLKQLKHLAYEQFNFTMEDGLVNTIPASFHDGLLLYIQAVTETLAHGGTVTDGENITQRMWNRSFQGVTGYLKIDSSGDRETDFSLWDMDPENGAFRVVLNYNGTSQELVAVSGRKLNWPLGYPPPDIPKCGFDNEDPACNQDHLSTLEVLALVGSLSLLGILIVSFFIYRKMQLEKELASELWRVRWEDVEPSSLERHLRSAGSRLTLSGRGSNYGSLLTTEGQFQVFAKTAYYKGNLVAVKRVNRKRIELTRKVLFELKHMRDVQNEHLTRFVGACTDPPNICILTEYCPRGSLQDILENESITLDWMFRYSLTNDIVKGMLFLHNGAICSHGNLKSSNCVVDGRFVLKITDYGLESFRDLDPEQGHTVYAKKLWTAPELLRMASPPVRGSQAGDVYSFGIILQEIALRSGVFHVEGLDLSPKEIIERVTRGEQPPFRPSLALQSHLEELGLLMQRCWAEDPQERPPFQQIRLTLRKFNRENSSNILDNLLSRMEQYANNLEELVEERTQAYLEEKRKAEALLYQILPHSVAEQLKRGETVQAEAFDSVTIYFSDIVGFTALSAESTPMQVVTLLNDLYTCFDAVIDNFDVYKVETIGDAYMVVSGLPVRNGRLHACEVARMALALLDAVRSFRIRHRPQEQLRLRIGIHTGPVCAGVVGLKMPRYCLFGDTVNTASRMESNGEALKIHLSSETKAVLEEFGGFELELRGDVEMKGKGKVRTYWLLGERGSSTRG
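Compound pre-incubated 30 min at room temperature on GloSensor-loaded HEK293 cells stably carrying hNpr1 and the pGS-40F cGMP biosensor. Stimulation uses hNppA at 0.1 nM final; luminescence is taken at baseline and 20 min post-agonist.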
Luciferase inh: inhibitors of firefly (Photinus pyralis) luciferase | P08659 | Potency, µM (series often up to 115 µM), usual class: inhibitors | purified P. pyralis luciferase, luminescence, biochemical | AID 1347043 | 76,000 compounds, 2.5% hits; note: nearly all actives have a fitted effect of over 65% in size
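Purified 10nM P. pyralis luciferase with 10uM D-luciferin and 10uM ATP in 50mM Tris acetate pH 7.5, 10mM Mg acetate, 0.01% Tween-20, 0.05% BSA. qHTS titration; luminescence read by CCD imager.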
NIH3T3 tox: kills NIH 3T3 cells; NIH 3T3 viability, CellTiter-Glo ATP luminescence, 48-72 h; Potency, µM (titrated, usually from 96.7 µM), for inactives: top-dose activity change, negative = cytotoxicity, hits mostly inhibitors; 94,000 compounds, 4.3% hits; note: nearly all actives have a fitted effect of over 55% in size
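NIH 3T3 cells at 400 cells/well received 23 nL of compound by pintool and were incubated 48 or 72 h at 37 °C. Viability was read as ATP-coupled CellTiter-Glo luminescence.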
Starred values were filed as active, the others as inactive; i = inactive; ? = inconclusive; nt = not tested or not shown; [ ] = dose if it differs, or a comment. This is a sample that favours compounds with a hit; in the whole collection about 11% have one here. Unless noted, calls come from the whole dose curve; as a rule, active = well fitted curve in the direction sought with a large enough effect; inconclusive = small, poorly fitted or top-dose-only effect, or another doubt; inactive = no such curve, though single readings can be large; an effect the other way counts as inactive or inconclusive. % is set by controls: 0 for no effect and ±100 for the full control effect; potency is the fitted concentration of half-maximal effect.

SMILES | HEK293 tox | NPR1 antag | Luciferase inh | NIH3T3 tox
COc1ccc(OC)c(NC(=O)C2CCc3nc(N4CCN(C(C)=O)CC4)sc3C2)c1 (configuration not stated) | ? | -18% | i | -26%
O=C(Nc1ccccc1)N1CCCN(c2ccc3nnc(-c4ccccc4)n3n2)CC1 | -17% | nt | nt | ?
CCCNC(=O)[C@@H]1Cc2cn(Cc3ccccn3)c3cccc(c23)[C@H](CC(C)C)N1 | ? | -26%[70.6 µM] | i | ?
COc1ccc(-c2noc([C@@H]3C[C@H](NC(=O)COCC(=O)O)CN3C)n2)cc1 | 1%[172 µM] | -1%[70.6 µM] | 63µM* | -2%[138 µM]
Cc1ccccc1C(=O)N1CCCC(C(=O)N2CCCC(c3nc4ncccc4[nH]3)C2)C1 (configuration not stated) | i | nt | nt | -7%
Cc1nc(CN2C(=O)OC3(CCN(C(=O)c4ccnn4C)CC3)C2(C)c2ccccc2)cs1 (configuration not stated) | 2% | 0% | i | 32µM*
C[S+](=O)([O-])c1ccc(-c2cc(C(=O)N3CCN(c4ncccn4)CC3)nn3cccc23)cc1 | 50µM* | nt | nt | -24%
COc1ccc(F)cc1-c1cccc(C(=O)NCCNC(=O)c2ccccc2F)c1 | 40µM* | nt | nt | ?
Cn1nnnc1C1CCCN(C(=O)COc2ccccc2)C1 (configuration not stated) | -4% | nt | nt | -14%
CCN1CCCC1CNC(=O)CCc1ccc2c(c1)CN(C(=O)NC(C)C)CCO2 (configuration not stated) | -6% | nt | nt | -9%
COc1cccc(C(=O)N2CCC(C(=O)N3CCC(c4nc5ncccc5[nH]4)CC3)C2)c1 (configuration not stated) | 1% | nt | nt | -12%
Cc1cccc(C(=O)N2CCC3(CC2)c2[nH]c4ccccc4c2CCN3C)c1 | -9% | -2% | i | 0%
COc1cccc(-c2cnc3n[nH]c(-c4ccccc4)c3n2)c1 | 56µM* | -5%[70.6 µM] | i | 40µM*
C[C@H]1CCCN1C(=O)c1nnc(CNc2ccccc2Cl)n1-c1ccccc1 | ? | -29%[70.6 µM] | i | 100µM*
O=C1CCN(S(=O)(=O)c2ccccc2)CCCN(C(=O)CCC2CCCC2)CCN1 | i | 5% | i | -13%
O=C(Cc1ccccn1)N1CCCC(C(=O)N2CCC(c3ccccc3)CC2)C1 (configuration not stated) | -8% | nt | nt | 1%
COc1ccc(OC)c(CNC(=O)COc2ccc(NC(=O)C3CC3)cn2)c1 | 10% | 4% | i | -1%
Cc1ccccc1-c1[nH]nc2ncc(-c3ccsc3)nc12 | 32µM* | -13%[70.6 µM] | i | ?
COc1ccccc1-c1cccc(CN2CCCC(C(=O)Nc3cccc(Cl)c3)C2)c1 (configuration not stated) | 25µM* | nt | nt | 16µM*
COc1ccc(-c2cc3c(=O)n(CCNC(=O)c4ccc(C)c(F)c4)ccn3n2)cc1 | 3% | -17% | i | -14%
O=c1cc2c(nn1Cc1cccc(Br)c1)CCCCC2 | ? | 1% | 32µM* | ?
CCc1ccc(C(=O)N2CCC3(CC2)N=C(c2ccc(C)cc2)NO3)cc1 | ? | ? | 40µM* | -40%
O=C(NCc1cccc(C(F)(F)F)c1)C1CCCN(Cc2cccc(-c3ccc(F)cc3F)c2)C1 (configuration not stated) | 35µM* | nt | nt | ?
O=C(Nc1ccccc1)Nc1ccc([C@H]2OCC(=O)N(Cc3ccc(F)cc3)[C@@H]2CO)cc1 | 40µM* | -16% | i | ?
COCCn1c(=O)c2c(n1Cc1ccccc1)CN(Cc1cccc(C)n1)CC2 | -10%[172 µM] | -3%[70.6 µM] | i | ?
SMILES | HEK293 tox | NPR1 antag | Luciferase inh | NIH3T3 tox
COc1ncccc1-c1cnc2[nH]cc(CC(=O)Nc3ccccc3C)c2c1 | ? | -29%[70.6 µM] | i | ?
CC(=O)Nc1cccc(-c2ccnc(-c3nnc(C)n3Cc3ccccc3)c2)c1 | ? | -18%[70.6 µM] | 50µM* | ?
Cc1cccc(CC(=O)NC2CCN(c3cc(-c4cccs4)[nH]n3)C2)c1 (configuration not stated) | 35µM* | -16% | i | ?
COc1ccc(NC(=O)Cc2c[nH]c3ncc(-c4ccccc4)cc23)cc1 | -16%[172 µM] | -26%[70.6 µM] | i | ?
CC(C)c1nc2c(c(-c3ccc(Cl)cc3)n1)CN([S+](=O)([O-])c1cccc(C(F)(F)F)c1)CC2 | -3% | 1% | i | 0%
O=C(Nc1cnc(-c2ccc(C(F)(F)F)cc2)nc1)C1CCOC1 (configuration not stated) | ? | -20% | 18µM* | ?
O=C(O)Cn1ccc2cc(OCC3CCN(C(=O)CCC(F)(F)F)CC3)cnc21 | -11%[172 µM] | -9%[70.6 µM] | i | 89µM*
O=C(NC1CCCC1)c1cc(C2CC2)nc2onc(C3CCCNC3)c12 (configuration not stated) | -13% | nt | nt | -1%
COC1CCN(C(=O)C2(C)CN(Cc3ccccc3)Cc3ccc(Nc4ccccc4)nc32)CC1 (configuration not stated) | ? | -17% | i | ?
CC(=O)N1CCc2c(c3ccccc3n2C)C1 | -1% | -17% | i | -13%
O=C(c1ccncc1)N1CCC2(CC1)CC(N(C(=O)c1ccccc1)C1CC1)CCO2 (configuration not stated) | -29% | -2% | i | -27%
O=C(NCC1CN(C(=O)NCc2ccc(F)cc2)CC12CCCCC2)C1CC1 (configuration not stated) | -25% | nt | nt | -47%
COC(=O)NC1CCCN(Cc2ccc(-c3cc(C)cc(C)c3)cc2)C1 (configuration not stated) | 40µM* | nt | nt | 45µM*
O=[S+]1([O-])NCC2(CCCN(Cc3ccc(C(F)(F)F)cc3)C2)Nc2ccccc21 (configuration not stated) | 32µM* | -17% | i | ?
Cc1ccc(C2=NC3(CCN(C(=O)c4ccsc4)CC3)ON2)cc1 | -16% | -12% | 40µM* | -9%
Cc1ccccc1N1CCN(C(=O)c2cc3cn(C4CC4)cc3s2)CC1 | 79µM* | -18% | i | ?
COc1ccccc1-c1cccc(CN2CCCC(C(=O)NC(C)C)C2)c1 (configuration not stated) | ? | nt | nt | 40µM*
CC(C)c1nc2c(c(-c3ccc(O)cc3)n1)CN(Cc1cccc(F)c1)CC2 | ? | 6% | i | ?
Cc1ccc(NC(=O)N2CCc3c(C(=O)NCCCN4CCCC4=O)cccc32)cc1 | 45µM* | 1.4µM* | 0.28µM* | ?
Cc1cc(N2CCC(NC(=O)c3ccc4[nH]ccc4c3)C2=O)ccc1F (configuration not stated) | -17% | -11% | ? | -13%
COCc1ccc2c(c1)c(OC(C)(C)C(=O)NC(C)C)nn2Cc1cccc(OC)c1 | ? | 1%[70.6 µM] | i | ?
O=C(NCC1CN(C(=O)Cc2cccc(OC(F)(F)F)c2)CC12CN(c1ccccc1)C2)c1ccccc1 (configuration not stated) | ? | -1% | i | ?
Cc1ccccc1-c1[nH]nc2ncc(-c3cccnc3)nc12 | ? | -5%[70.6 µM] | i | ?

Screening data: PubChem, National Center for Advancing Translational Sciences (NCATS)
